In PubChem BioAssay (EPA / NIEHS):
Active and inactive are the calls of the source. The calls were made as follows: active = hit-call score of the fitted dose curve at least 0.9, where 1 is the maximum; inactive = score below 0.9.

Assays:
[1] = CEETOX_H295R_ESTRADIOL: CeeTox H295R High-throughput Steroidogenesis Assay for Estradiol (AID 2283440); settings: actives raise or lower the signal;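 also: estradiol secreted into medium quantified by LC-MS/MS after dansyl derivatisation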
How it was run: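 Estradiol secreted into the medium was measured by tandem mass spectrometry after liquid-liquid extraction and dansylation. Human H295R cells had been forskolin-primed (10 uM, 48 h) before a 48 h chemical exposure with 0.1% DMSO.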

[2] = CEETOX_H295R_ESTRONE: CeeTox H295R High-throughput Steroidogenesis Assay for Estrone (AID 2283441); settings: actives raise or lower the signal;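 also: estrone secreted into medium measured by LC-MS/MS after dansyl derivatization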;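 as to AC50: human adrenal H295R cells prestimulated with forskolin for two days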
How it was run: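 H295R cells; 48 h forskolin (10 uM) prestimulation; 48 h compound exposure, 0.1% DMSO final. Medium estrone: MTBE extraction, dansyl derivatization, HPLC-MS/MS. Bidirectional fit vs DMSO.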

[3] = read-out: Tumor necrosis factor receptor superfamily member 6 (Homo sapiens) (UniProt P25445); assay: LTEA_HepaRG_FAS: Life Technologies and Expression Analysis (LTEA) Assay for Fas cell surface death receptor (FAS) using HepaRG (AID 2283447); settings: mRNA level, 48 h; actives raise or lower the signal
How it was run: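 Differentiated HepaRG cells in serum-free induction medium were exposed 48 h to 8 half-log concentrations up to 100 uM in 0.5% DMSO, in duplicate. FAS mRNA was measured by qRT-PCR normalised to ACTB, GAPDH and POLR2A; bidirectional fit versus DMSO.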

[4] = read-out: Fatty acid synthase (Homo sapiens) (UniProt P49327); assay: LTEA_HepaRG_FASN: Life Technologies and Expression Analysis (LTEA) Assay for Fatty Acid Synthase (FASN) using HepaRG (AID 2283448); settings: mRNA level, 48 h; actives raise or lower the signal
How it was run: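 Differentiated human HepaRG cells were exposed for 48 h in serum-free induction medium to eight half-log concentrations up to 100 uM in 0.5% DMSO, in duplicate. FASN mRNA was quantified by TaqMan qRT-PCR, normalized to ACTB/GAPDH/POLR2A, and fitted bidirectionally against DMSO.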

[5] = read-out: Cyclin D2 (CCND2), CCND2 (gene 894); assay: LTEA_HepaRG_CCND2: Life Technologies and Expression Analysis (LTEA) Assay for Cyclin D2 (CCND2) using HepaRG (AID 2283449); settings: mRNA level, 48 h; actives raise or lower the signal;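 also: CCND2 transcript measured by TaqMan qRT-PCR and normalised to three housekeeping genes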
How it was run: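 Chemicals in 0.5% DMSO, eight half-log concentrations from 100 uM top, were applied in duplicate for 48 h to human HepaRG cells in serum-free induction medium. CCND2 mRNA by TaqMan qRT-PCR, normalised to ACTB/GAPDH/POLR2A; bidirectional fit versus DMSO.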

[6] = read-out: Cyclin Dependent Kinase Inhibitor 1A (CDKN1A), CDKN1A (gene 1026); assay: LTEA_HepaRG_CDKN1A: Life Technologies and Expression Analysis (LTEA) Assay for Cyclin Dependent Kinase Inhibitor 1A (CDKN1A) using HepaRG (AID 2283450); settings: mRNA level, 48 h; actives raise or lower the signal
How it was run: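 Read-out is CDKN1A mRNA by TaqMan qRT-PCR, normalized to three housekeeping genes and fitted in both directions against the DMSO baseline. Human HepaRG cells were treated 48 h with test chemicals up to 100 uM in half-log steps, 0.5% DMSO.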

[7] = read-out: Cyclin D1 (CCND1), CCND1 (gene 595); assay: LTEA_HepaRG_CCND1: Life Technologies and Expression Analysis (LTEA) Assay for Cyclin D1 (CCND1) using HepaRG (AID 2283451); settings: mRNA level, 48 h; actives raise or lower the signal;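 as to AC50: TaqMan qRT-PCR transcript level normalised to ACTB GAPDH and POLR2A housekeeping genes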
How it was run: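 HepaRG plated 48 h, medium switched to serum-free induction medium, chemicals added in duplicate (top 100 uM, half-log steps, 0.5% DMSO) for 48 h, cells lysed, RNA measured by TaqMan qRT-PCR.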

[8] = read-out: catalase (CAT), CAT (gene 847); assay: LTEA_HepaRG_CAT: Life Technologies and Expression Analysis (LTEA) Assay for catalase (CAT) using HepaRG (AID 2283452); settings: mRNA level, 48 h; actives raise or lower the signal;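 as to AC50: TaqMan qRT-PCR signal normalized to ACTB GAPDH and POLR2A housekeeping genes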
How it was run: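 HepaRG cells in serum-free induction medium, 0.5% DMSO vehicle, exposed 48 h in duplicate over 8 half-log concentrations from 100 uM. CAT mRNA measured by qRT-PCR, normalized to ACTB, GAPDH, POLR2A; bidirectional fit versus DMSO.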

[9] = read-out: flavin-containing dimethylaniline monooxygenases 3 (FMO3), FMO3 (gene 2328); assay: LTEA_HepaRG_FMO3: Life Technologies and Expression Analysis (LTEA) Assay for flavin-containing dimethylaniline monooxygenases 3 (FMO3) using HepaRG (AID 2283453); settings: mRNA level, 48 h; actives raise or lower the signal
How it was run: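 HepaRG, 48 h exposure, 8-pt half-log series from 100 uM, 0.5% DMSO vehicle, duplicates; FMO3 transcript by Fluidigm TaqMan qRT-PCR, housekeeping-normalized; gain/loss fit vs DMSO.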

[10] = read-out: CFLAR gene, CFLAR (gene 8837); assay: LTEA_HepaRG_CFLAR: Life Technologies and Expression Analysis (LTEA) Assay for CFLAR gene using HepaRG (AID 2283455); settings: mRNA level, 48 h; actives raise or lower the signal
How it was run: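 Differentiated HepaRG cells in serum-free induction medium were exposed 48 h in duplicate to eight half-log concentrations up to 100 uM in 0.5% DMSO; mRNA measured by TaqMan qRT-PCR, normalized to ACTB, GAPDH, POLR2A; bidirectional fitting versus DMSO.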

[11] = read-out: Forkhead box O1 (FOXO1), FOXO1 (gene 2308); assay: LTEA_HepaRG_FOXO1: Life Technologies and Expression Analysis (LTEA) Assay for Forkhead box O1 (FOXO1) using HepaRG (AID 2283456); settings: mRNA level, 48 h; actives raise or lower the signal
How it was run: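 Differentiated HepaRG cells, in serum-free induction medium with 0.5% DMSO, exposed 48 h in duplicate to 8-point half-log series from 100 uM. FOXO1 mRNA measured by TaqMan qRT-PCR, normalized to ACTB, GAPDH, POLR2A; bidirectional fit versus DMSO.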

[12] = read-out: growth arrest and DNA damage 45 (GADD45A), GADD45A (gene 1647); assay: LTEA_HepaRG_GADD45A: Life Technologies and Expression Analysis (LTEA) Assay for growth arrest and DNA damage 45 (GADD45A) using HepaRG (AID 2283458); settings: mRNA level, 48 h; actives raise or lower the signal
How it was run: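 Differentiated HepaRG cells were exposed in duplicate for 48 h in serum-free induction medium to 8-point half-log concentrations up to 100 uM in 0.5% DMSO. GADD45A mRNA was measured by TaqMan qRT-PCR, normalized to ACTB, GAPDH and POLR2A, with bidirectional fitting versus DMSO.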

[13] = read-out: Forkhead box O3 (FOXO3), FOXO3 (gene 2309); assay: LTEA_HepaRG_FOXO3: Life Technologies and Expression Analysis (LTEA) Assay for Forkhead box O3 (FOXO3) using HepaRG (AID 2283459); settings: mRNA level, 48 h; actives raise or lower the signal
How it was run: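 Differentiated human HepaRG cells, 48 h post-plating, exposed in duplicate for 48 h in serum-free induction medium; 8-point half-log series from 100 uM in 0.5% DMSO. FOXO3 mRNA by TaqMan qRT-PCR, normalized to ACTB/GAPDH/POLR2A; bidirectional fit versus DMSO.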

[14] = read-out: growth arrest and DNA damage 45 (GADD45B), GADD45B (gene 4616); assay: LTEA_HepaRG_GADD45B: Life Technologies and Expression Analysis (LTEA) Assay for growth arrest and DNA damage 45 (GADD45B) using HepaRG (AID 2283461); settings: mRNA level, 48 h; actives raise or lower the signal
How it was run: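 HepaRG, ~100,000 cells/well, 48 h plating; serum-free induction medium; cpd 100 uM top, half-log x8, 0.5% DMSO, duplicate, 48 h; lysis in RLT, RNA isolation, qRT-PCR; norm ACTB/GAPDH/POLR2A; bidirectional fit vs DMSO.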

[15] = read-out: ABC Transporter (ABCC3), ABCC3 (gene 8714); assay: LTEA_HepaRG_ABCC3: Life Technologies and Expression Analysis (LTEA) Assay for ABC Transporter (ABCC3) using HepaRG (AID 2283462); settings: mRNA level, 48 h; actives raise or lower the signal
How it was run: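 Human HepaRG, 48 h dosing, 8-pt half-log series from 100 uM, 0.5% DMSO vehicle, duplicates. ABCC3 mRNA by TaqMan qRT-PCR, housekeeping-normalized; bidirectional curve fit vs DMSO.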

[16] = read-out: ABC Transporter (ABCC2), ABCC2 (gene 1244); assay: LTEA_HepaRG_ABCC2: Life Technologies and Expression Analysis (LTEA) Assay for ABC Transporter (ABCC2) using HepaRG (AID 2283464); settings: mRNA level, 48 h; actives raise or lower the signal
How it was run: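 HepaRG, 48 h post-plating; serum-free induction medium; cpd 8-pt, 100 uM top, half-log, 0.5% DMSO, duplicate, 48 h. Readout: ABCC2 mRNA by qRT-PCR, norm. ACTB/GAPDH/POLR2A. Bidirectional fit vs DMSO baseline.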

[17] = read-out: Cytochrome P450 (CYP1A1), CYP1A1 (gene 1543); assay: LTEA_HepaRG_CYP1A1: Life Technologies and Expression Analysis (LTEA) Assay for Cytochrome P450 (CYP1A1) using HepaRG (AID 2283454); settings: mRNA level, 48 h; actives raise or lower the signal
How it was run: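 HepaRG, 48 h post-plating switched to serum-free induction medium; 8-pt conc-response (top 100 uM, half-log, 0.5% DMSO), duplicates, 48 h. Lysis in RLT, TaqMan qRT-PCR for CYP1A1; gain or loss vs DMSO.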

[18] = read-out: ABC Transporter (ABCB1), ABCB1 (gene 5243); assay: LTEA_HepaRG_ABCB1: Life Technologies and Expression Analysis (LTEA) Assay for ABC Transporter (ABCB1) using HepaRG (AID 2283460); settings: mRNA level, 48 h; actives raise or lower the signal
How it was run: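 HepaRG cells exposed in duplicate for 48 h in serum-free induction medium to eight half-log concentrations up to 100 uM in 0.5% DMSO. ABCB1 mRNA quantified by qRT-PCR, normalised to ACTB, GAPDH and POLR2A; fitted bidirectionally versus DMSO.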

[19] = read-out: ABC Transporter (ABCB11), ABCB11 (gene 8647); assay: LTEA_HepaRG_ABCB11: Life Technologies and Expression Analysis (LTEA) Assay for ABC Transporter (ABCB11) using HepaRG (AID 2283463); settings: mRNA level, 48 h; actives raise or lower the signal
How it was run: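 Differentiated human HepaRG cells in serum-free induction medium, dosed in duplicate for 48 h. Eight-point half-log series from 100 uM in 0.5% DMSO; ABCB11 mRNA by qRT-PCR, normalized to ACTB, GAPDH, POLR2A, fitted bidirectionally versus DMSO.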

Measured: AC50

Sequence of Fatty acid synthase (Homo sapiens) (P49327 whole entry, looked up): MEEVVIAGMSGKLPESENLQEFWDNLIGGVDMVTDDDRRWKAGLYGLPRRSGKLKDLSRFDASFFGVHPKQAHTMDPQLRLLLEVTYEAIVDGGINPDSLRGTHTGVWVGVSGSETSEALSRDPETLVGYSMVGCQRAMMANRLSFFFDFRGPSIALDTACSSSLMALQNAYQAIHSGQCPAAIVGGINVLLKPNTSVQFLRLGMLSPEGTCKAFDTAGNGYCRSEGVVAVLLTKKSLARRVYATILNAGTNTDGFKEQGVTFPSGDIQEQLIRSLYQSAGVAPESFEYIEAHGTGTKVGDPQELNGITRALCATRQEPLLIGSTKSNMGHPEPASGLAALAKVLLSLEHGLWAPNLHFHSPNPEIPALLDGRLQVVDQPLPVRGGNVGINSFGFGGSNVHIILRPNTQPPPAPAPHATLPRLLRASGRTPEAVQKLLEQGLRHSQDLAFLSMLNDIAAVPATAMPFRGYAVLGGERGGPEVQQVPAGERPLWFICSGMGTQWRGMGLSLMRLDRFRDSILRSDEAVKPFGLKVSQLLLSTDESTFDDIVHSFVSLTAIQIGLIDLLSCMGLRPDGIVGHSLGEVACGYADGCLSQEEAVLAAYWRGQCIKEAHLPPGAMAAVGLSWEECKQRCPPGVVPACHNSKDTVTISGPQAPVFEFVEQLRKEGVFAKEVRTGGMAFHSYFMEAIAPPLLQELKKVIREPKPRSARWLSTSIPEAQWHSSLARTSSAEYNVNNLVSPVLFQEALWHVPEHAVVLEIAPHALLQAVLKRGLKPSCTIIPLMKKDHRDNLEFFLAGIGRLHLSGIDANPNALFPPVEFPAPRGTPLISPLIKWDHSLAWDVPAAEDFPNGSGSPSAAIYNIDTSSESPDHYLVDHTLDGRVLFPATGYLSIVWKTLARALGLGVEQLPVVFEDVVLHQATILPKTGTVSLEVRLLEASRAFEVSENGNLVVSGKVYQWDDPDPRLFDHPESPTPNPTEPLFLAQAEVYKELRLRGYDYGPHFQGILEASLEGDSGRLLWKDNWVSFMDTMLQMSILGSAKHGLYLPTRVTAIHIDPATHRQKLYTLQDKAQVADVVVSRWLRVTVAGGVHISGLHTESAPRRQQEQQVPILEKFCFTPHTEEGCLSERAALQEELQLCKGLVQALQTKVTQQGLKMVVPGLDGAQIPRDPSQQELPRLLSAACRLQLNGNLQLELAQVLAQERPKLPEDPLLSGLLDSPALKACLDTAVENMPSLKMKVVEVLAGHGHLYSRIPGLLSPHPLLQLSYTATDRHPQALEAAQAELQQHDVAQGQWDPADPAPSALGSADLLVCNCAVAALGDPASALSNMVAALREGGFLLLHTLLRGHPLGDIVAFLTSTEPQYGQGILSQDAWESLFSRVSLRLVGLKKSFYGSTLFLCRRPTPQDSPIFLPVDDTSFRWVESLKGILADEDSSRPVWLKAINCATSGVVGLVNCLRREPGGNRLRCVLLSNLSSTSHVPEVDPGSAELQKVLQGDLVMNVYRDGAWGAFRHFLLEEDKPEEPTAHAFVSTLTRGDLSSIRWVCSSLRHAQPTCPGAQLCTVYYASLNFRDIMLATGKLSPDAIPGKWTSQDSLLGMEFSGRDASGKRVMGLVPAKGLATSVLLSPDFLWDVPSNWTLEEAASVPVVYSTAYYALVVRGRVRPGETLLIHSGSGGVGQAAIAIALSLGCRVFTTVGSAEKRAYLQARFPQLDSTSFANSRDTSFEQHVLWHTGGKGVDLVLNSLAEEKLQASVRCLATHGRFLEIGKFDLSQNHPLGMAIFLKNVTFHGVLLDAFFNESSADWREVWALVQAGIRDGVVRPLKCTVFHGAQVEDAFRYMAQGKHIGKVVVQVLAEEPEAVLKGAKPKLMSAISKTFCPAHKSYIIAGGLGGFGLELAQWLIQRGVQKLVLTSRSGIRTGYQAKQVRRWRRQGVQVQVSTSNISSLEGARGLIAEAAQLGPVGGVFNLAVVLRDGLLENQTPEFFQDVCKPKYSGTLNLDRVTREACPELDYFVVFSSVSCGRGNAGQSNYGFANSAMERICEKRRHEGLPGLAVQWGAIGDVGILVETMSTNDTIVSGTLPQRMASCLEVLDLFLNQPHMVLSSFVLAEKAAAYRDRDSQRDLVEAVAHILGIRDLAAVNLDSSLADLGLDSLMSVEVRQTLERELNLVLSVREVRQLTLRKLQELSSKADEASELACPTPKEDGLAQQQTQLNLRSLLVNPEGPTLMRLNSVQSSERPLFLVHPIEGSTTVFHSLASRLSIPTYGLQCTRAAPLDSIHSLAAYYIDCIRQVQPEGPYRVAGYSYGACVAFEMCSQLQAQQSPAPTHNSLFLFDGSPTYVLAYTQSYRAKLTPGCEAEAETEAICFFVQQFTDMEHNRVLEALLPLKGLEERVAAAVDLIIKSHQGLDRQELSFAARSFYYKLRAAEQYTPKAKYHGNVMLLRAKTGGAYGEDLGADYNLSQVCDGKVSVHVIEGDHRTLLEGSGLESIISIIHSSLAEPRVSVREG

CCCCCCCC1CCC(=O)O1 (configuration not stated)
not listed: [17] | [18] | [19]
inactive: all other assays above

C[C@@H](Oc1ccc(CNC(=O)c2cccnc2Oc2ccc3c(c2)OCO3)c(F)c1)C(=O)O
active: [2] 0.128 µM
inactive: all other assays above

c1ccc2c(c1)-c1cccc3c1c-2cc1ccccc13
active: [4] 13.7 µM | [7] 5.32 µM | [8] 15.1 µM | [9] 18.4 µM | [17] 0.851 µM | [10] 10.6 µM | [11] 5.04 µM | [13] 4.9 µM | [18] 15.5 µM | [14] 11.3 µM | [15] 21 µM | [19] 15.1 µM | [16] 13.8 µM
inactive: [1] | [2] | [3] | [5] | [6] | [12]

CCCCCCOC(=O)CC(CC(=O)OCCCCCC)(OC(=O)CCC)C(=O)OCCCCCC
not listed: [1] | [2]
inactive: all other assays above

CNC(C)=O
active: [17] 75.2 µM
not listed: [1] | [2]
inactive: all other assays above

O=C(O)c1cccc(C(=O)O)c1
active: [17] 50 µM
not listed: [1] | [2]
inactive: all other assays above

Cc1nc(-c2ccccn2)ncc1C(=O)Nn1cc(C)c2cc(F)ccc21
active: [5] 1.49 µM | [8] 50 µM | [9] 85.2 µM | [17] 18.6 µM | [18] 2.77 µM | [19] 50 µM | [16] 12.2 µM
not listed: [1] | [2]
inactive: all other assays above
